Reference: PubChem BioAssay AID1778 (Sanford-Burnham Center for Chemical Genomics, 2009)
In all, about 290,000 compounds went through this assay and about 260 (0.09%) were called active. The sample holds actives, similar compounds and a random draw of the others, so the mix is not that of the screen. Cut-off read from the data, not from the text of the source: active = inhibition above about 50%; inactive = the rest. Potency and affinity values are given separately.

molecular target: Kappa-type opioid receptor (Homo sapiens) (UniProt P41145); experiment: kappa opioid receptor blockers – cell-based, luminescence, uHTS (AID 1778); settings: KOR beta-arrestin recruitment, antagonist mode, active compounds read high; at 10 µM unless noted
Sequence (P41145 whole entry, looked up): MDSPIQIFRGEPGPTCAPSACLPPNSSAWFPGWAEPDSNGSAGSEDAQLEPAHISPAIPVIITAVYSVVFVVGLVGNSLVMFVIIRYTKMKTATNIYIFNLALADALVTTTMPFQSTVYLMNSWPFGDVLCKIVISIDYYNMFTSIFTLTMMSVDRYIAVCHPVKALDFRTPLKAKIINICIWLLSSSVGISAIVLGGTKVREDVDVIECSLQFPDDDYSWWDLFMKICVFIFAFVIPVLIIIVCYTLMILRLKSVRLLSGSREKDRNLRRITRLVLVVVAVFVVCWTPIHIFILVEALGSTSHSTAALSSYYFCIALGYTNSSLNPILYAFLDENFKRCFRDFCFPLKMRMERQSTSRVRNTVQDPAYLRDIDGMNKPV

SMILES | inhibition
CC(C)(C)c1ccc(OCc2cnc(Cl)s2)cc1 | -46.2% [at 20 µM] (inactive)
CC(NC(=O)Cn1nc(C(=O)O)c2ccccc2c1=O)C12CC3CC(CC(C3)C1)C2 (centres undefined) | -21.3% (inactive)
NS(=O)(=O)c1ccc(CCNC(=O)CSc2nc3ccsc3c(=O)n2CC2CCC(C(=O)O)CC2)cc1 (centres undefined) | -14.6% (inactive)
CCNc1cc(Nc2c(C)n(C)n(-c3ccccc3)c2=O)c([N+](=O)[O-])c2nonc12 | 13.1% (inactive)
O=C(Nc1nnc(-c2ccc3c(c2)OCCO3)o1)c1ccc(Cc2ccccc2)cc1 | 51.8% (active)
O=C(O)c1cccc(Nc2cc(Cl)c3nonc3c2[N+](=O)[O-])c1 | 4.3% (inactive)
CC1(C)CC(=O)c2cc(OCC(=O)NCCN3CCOCC3)ccc2O1 | -16.7% (inactive)
Oc1ccccc1N=Nc1nc(-c2ccccc2)c(-c2ccccc2)[nH]1 | 33.6% (inactive)
Oc1[nH]c2ccccc2c1N=NC(=S)N1CCOCC1 | 63.2% (active)
O=C(Oc1c(Cl)cc(Cl)c2cccnc12)c1cccc([N+](=O)[O-])c1 | 99.6% (active)
N=C1SCC(=O)N1c1ccccc1Cl | 16.3% (inactive)
COCc1cc(=O)[nH]c(Nc2nc3ccccc3o2)n1 | 14.7% (inactive)
CC1=CC(=Nc2c(C)n(C)n(-c3ccccc3)c2=O)C=CC1=O | 35.7% (inactive)
COc1ccc(C)cc1NC(=O)CN(c1ccc(F)cc1)S(C)(=O)=O | -4.9% (inactive)
CCOc1ccc(C(=O)/C=C/Nc2ccc(S(=O)(=O)Nc3onc(C)c3C)cc2)cc1 | -11% (inactive)
CC(=O)c1ccc(Nc2ccc([N+](=O)[O-])c3nonc23)cc1 | 37.3% [at 20 µM] (inactive)
Cc1nc2scc(-c3ccccc3)c2c(=O)n1N | -2.3% (inactive)
Cc1ccc(NS(=O)(=O)c2cccc3cccnc23)c(Cl)c1 | 19.4% (inactive)
CCCNC(=O)COc1cccc(C(=O)NCc2ccccc2)c1 | 16.7% (inactive)
NS(=O)(=O)c1ccc(CCNC(=O)CSc2nc3ccsc3c(=O)n2CCCCC(=O)O)cc1 | 3% (inactive)
Cc1nn(C)cc1S(=O)(=O)Nc1ccc(F)c(F)c1 | 9% (inactive)
COC(=O)C1=CN(C2CC2)C=C(C(=O)OC)C1c1ccc(C(F)(F)F)cc1 | -9.8% [at 20 µM] (inactive)
CNc1ccc(OC(F)F)cc1C(=O)c1ccccc1 | 17.2% (inactive)

SMILES | inhibition
O=C(C1CC1)N1N=C(c2ccc(F)cc2)CC1(O)C(F)(F)F (centres undefined) | 26.6% [at 20 µM] (inactive)
COc1ccc(CNC(=O)C2CCN(S(=O)(=O)c3cccc4nonc34)CC2)cc1 | -3.2% (inactive)
CC(C)[C@H](NC(=O)[C@@H]1Cc2ccccc2CN1)C(=O)Nc1ccc2c(c1)OCCO2 | -1.1% (inactive)
Cc1cc(C)cc(Nc2nc3c(S(=O)(=O)c4ccccc4)nnn3c3ccccc23)c1 | -17.6% (inactive)
COCCn1c(SCC(=O)N2CCCC2)nnc1-c1ccco1 | 10.6% (inactive)
Cc1ccc(N=Nc2ccc(O)c3ncccc23)cc1 | -2.4% (inactive)
CC(=O)Nc1ccc(S(=O)(=O)NC2(C(F)(F)F)C(=O)Nc3c2c(=O)[nH]c(=O)n3Cc2ccco2)cc1 (centres undefined) | 16.3% (inactive)
COc1ccc(-c2cc(C(=O)N/N=C/c3cccnc3)c3cc(C)cc(C)c3n2)cc1 | 1.8% (inactive)
Cc1ccc(-c2nnc(SCC(N)=O)n2C)cc1 | -13.4% [at 20 µM] (inactive)
COc1ccccc1NC(=O)CN1CC(=O)Nc2ccccc21 | 0% (inactive)
CCn1c(=O)c2sccc2n2c(CCCC(=O)NCCc3ccc(S(N)(=O)=O)cc3)nnc12 | -3% (inactive)
C=CCNC(=S)N/N=C(\C)c1cccc(OC)c1 | 26.1% (inactive)
O=C(Nc1nc2c(F)cc(F)cc2s1)c1ccco1 | -20.5% [at 20 µM] (inactive)
O=C(O)/C=C/c1cccnc1 | 17.9% (inactive)
CCOc1ccc(CCNS(=O)(=O)c2cnc[nH]2)cc1OCC | -14.7% (inactive)
CCC(=O)OCCNc1cc(SCCC(=O)OC)c2nonc2c1[N+](=O)[O-] | 5.5% (inactive)
C/C(=N\NC(=O)c1cc(-c2cccs2)nc2ccccc12)c1ccccn1 | 75.1% (active)
Cc1cc(C(=O)Nc2nc(-c3ccccn3)cs2)ccc1[N+](=O)[O-] | 22.6% (inactive)
O=S(=O)(Nc1ccc(N=Nc2ccc(O)c3ccccc23)cc1)c1ccccc1 | -3.4% (inactive)
COc1ccc(N2C(=S)NC3N2C(=S)NC3(C)c2ccccc2)cc1 (centres undefined) | -26.3% (inactive)
CCc1cc2c(=O)[nH]c(-c3ccncc3)nc2s1 | -17.3% (inactive)
COc1cc(NC(=O)CN2CCCCC2)c(C)cc1[N+](=O)[O-] | 13% (inactive)
Cn1c(=O)c(C(=O)NCc2ccccc2Cl)c(O)c2ccccc21 | -41.3% [at 20 µM] (inactive)

SMILES | inhibition
COc1ccc(OCc2nnc(SCC(=O)Nc3ccccc3C#N)o2)cc1 | -9.7% (inactive)
COC(=O)c1cc(C(=O)NCC2CCCCC2)cc([N+](=O)[O-])c1 | 7.5% (inactive)
CCN1CCN(CCC(=O)Nc2ccc(C)cc2)CC1 | -48.9% [at 20 µM] (inactive)
COc1ccc(CNC(=S)NCc2ccc(Cl)cc2)cc1OC | -4.7% (inactive)
COc1ccc(NC(=S)NC(NC(=O)c2ccc(Cl)cc2Cl)C(Cl)(Cl)Cl)c([N+](=O)[O-])c1 (centres undefined) | 36.4% (inactive)
Cc1ccc(NC(=O)c2nc(S(=O)(=O)Cc3ccccc3)ncc2Cl)cc1 | 14% (inactive)
Oc1c(C(c2ccccc2Cl)N2CCCC2)ccc2cccnc12 (centres undefined) | 57.9% (active)
CCSc1nc2c(cnn2-c2ccc(C)cc2)c(=O)[nH]1 | -21.4% (inactive)
O=C1COc2ccc(C(=O)CSc3nnc(NCc4ccccc4)s3)cc2N1 | 21.4% (inactive)
Cc1c(NS(=O)(=O)c2cccs2)cccc1-c1nc2cccnc2s1 | 6.3% (inactive)
O=C(O)c1nnn(-c2cc(C(F)(F)F)cc(C(F)(F)F)c2)c1-c1ccccc1 | 7.9% (inactive)
O=C(Nc1ccc(N2CCOCC2)c([N+](=O)[O-])c1)c1ccco1 | 11.4% (inactive)
O=C1CSC(c2ccccc2Br)N1c1ccc(Cl)cn1 (centres undefined) | 2.8% (inactive)
Oc1ccc(N=Nc2ccccc2C(F)(F)F)c2cccnc12 | 29.5% (inactive)
Cc1ccc(NC(=O)c2ccc(Nc3c([N+](=O)[O-])cc([N+](=O)[O-])cc3[N+](=O)[O-])cc2)cc1 | 1.3% (inactive)
CCOC(=O)N1CCN(S(=O)(=O)c2ccc(C(=O)N(CCCN(C)C)c3nc4ccc(Cl)cc4s3)cc2)CC1 | -7.9% (inactive)
COc1ccc(N=Nc2ccc3ccccc3c2)c(O)c1 | -6.2% [at 20 µM] (inactive)
Oc1ccc(N=Nc2ccc3c(c2)OCCO3)c(O)c1 | 34.9% (inactive)
Cc1ccc(S(=O)(=O)N2CCOCC2)cc1C(=O)NC1CCSc2ccccc21 (centres undefined) | 27.2% (inactive)
CC(C)(C)c1ccc(-n2nc(C(N)=O)c(O)cc2=O)cc1 | -2% (inactive)
COc1cc(NS(=O)(=O)c2cn(C)cn2)cc(OC)c1 | -11.4% (inactive)
Cc1nc(Cl)c(C(=O)NCc2ccccc2)c(C)c1Cl | 7.6% (inactive)
Cc1nc(SCC(=O)N2CCOCC2)c2c(C)c(C)sc2n1 | -32.1% (inactive)

SMILES | inhibition
COc1ccc([N+](=O)[O-])cc1NC(=O)Cc1c(Cl)cccc1Cl | 15.2% (inactive)
COc1ccc(NC(=O)C2CC(=O)N(c3ccccc3C)C2)c(OC)c1 (centres undefined) | -5% (inactive)
CCN1CCN(C(=S)c2ccc(Cl)cc2)CC1 | 12.5% (inactive)
Cc1cc(NC(=O)c2cc(C3CC3)on2)n(-c2ccccc2)n1 | -9.5% (inactive)
O=C(NC(=S)N1CCN(c2ccc(C(F)(F)F)cc2[N+](=O)[O-])CC1)c1cccs1 | 6.2% (inactive)
CCOC(=O)C(C(=O)OCC)c1cc(Br)c2noc3c2c1C(=O)c1ccccc1-3 | 68.5% (active)
CC(C)c1nc2sc3c(c2c(=O)n1N)CC(C)(C)OC3 | 13% (inactive)
Fc1ccccc1COc1ccc(/C=N/NC(=S)NCc2ccccc2)cc1 | -4.9% (inactive)
COc1ccc(NC(=O)c2ccc(CN(c3cc(Cl)ccc3C)S(=O)(=O)c3ccccc3)cc2)cc1OC | -2.5% (inactive)
O=C(/C=C/c1cccnc1)/C=C/c1cccnc1 | 57.9% (active)
Nc1c2c(nc3sc4c(c13)CCCCC4)CCCCC2 | -28.2% (inactive)
CC(=O)Oc1ccc(C23CC4CC(CC(C4)C2)C3)cc1C(=O)O | -9% (inactive)
Cc1ccc(N=Nc2cc(C)ccc2O)c(C)c1 | 19.5% (inactive)
Oc1ccc2ccccc2c1N=Nc1nccs1 | 109% (active)
O=[N+]([O-])c1cc(Cl)c2cccnc2c1O | 1.5% [at 20 µM] (inactive)
O=C(CSC1=NC(=O)C(c2ccccc2)C(=O)N1)Nc1cccc(Cl)c1 (centres undefined) | -48.8% (inactive)
Cc1ccc(-c2ccc(C(=O)O)c(C)n2)cc1 | 21% (inactive)
COc1ccc(OCC(=O)Nc2cc(NC(=O)c3ccco3)ccc2OC)cc1 | 4.9% (inactive)
C=CCN1C(=O)C(CC(=O)O)SC1=Nc1ccc(C(=O)O)cc1 (centres undefined) | 5.3% (inactive)
CN(Cc1ccccc1)c1ccc(C(CC(N)=O)NC(=O)c2ccccc2)cc1[N+](=O)[O-] (centres undefined) | -1.2% [at 20 µM] (inactive)
